Data as given in PubChem BioAssay.
A number with no mark means an inactive call. The rule behind the calls is not given here.

Each compound was assayed against Pantothenate synthetase (Mycobacterium tuberculosis (strain ATCC 25618 / H37Rv)) (UniProt P9WIL5) (assay: Recombinant Mtb pantothenate synthetase (PanC) inhibitors, coupled enzyme, confirmatory (AID 375;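 note: 0% = full reaction with vehicle and 100% = no enzyme background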)). Settings: coupled enzyme assay; at 10 µM, active compounds read high.
Pantothenate synthetase (Mycobacterium tuberculosis (strain ATCC 25618 / H37Rv)), sequence (P9WIL5 whole entry, looked up): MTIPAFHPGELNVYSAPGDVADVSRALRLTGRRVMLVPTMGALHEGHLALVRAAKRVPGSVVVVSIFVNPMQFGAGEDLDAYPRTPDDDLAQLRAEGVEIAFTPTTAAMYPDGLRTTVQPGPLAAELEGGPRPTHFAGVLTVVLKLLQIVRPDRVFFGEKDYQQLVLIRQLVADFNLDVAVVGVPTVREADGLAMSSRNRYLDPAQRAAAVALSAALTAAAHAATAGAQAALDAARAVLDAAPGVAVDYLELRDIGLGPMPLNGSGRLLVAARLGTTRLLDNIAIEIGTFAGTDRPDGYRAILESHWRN

SMILES	inhibition
CCOC(=O)c1ccccc1NC(=O)CSc1nc2c(c(=O)n(C)c(=O)n2C)n1C	0%
Cn1c(=O)cc(SCC(=O)N2CCOCC2)c2ccc(Cl)cc21	0%
CC(=O)Nc1cccc(-c2nnc(-c3ccccc3)o2)c1	4%
CCc1cc(C(=O)OC)c(NC(=O)CCC(=O)O)s1	2%
Cc1cc(NC(=O)CCC(=O)N(CC(=O)NC2CCCC2)Cc2ccc(F)cc2)no1	0%
COc1cc(C2C(C#N)=C(C)NC3=C2C(=O)CC(C)(C)C3)ccc1O (configuration not stated)	0%
CCn1c(=O)c(C(=O)NCCc2ccccc2)c(O)c2ccccc21	0%
CCc1ccccc1-n1c(SCC(=O)N2CCCC2)nnc1-c1ccccn1	0%
Cc1ccc2cc(C(c3nnnn3C3CCCC3)N3CCN(c4ccc(F)cc4)CC3)c(=O)[nH]c2c1 (configuration not stated)	6%
O=C(O)c1cc2cc(F)ccc2[nH]1	2%
Cc1ccc2oc(-c3ccccc3C(=O)O)cc(=O)c2c1	13%
CCN1CCN(C(CNC(=O)c2ccc3c(c2)OCO3)c2cccnc2)CC1 (configuration not stated)	0%
Cc1cnc(NC(=O)C2=C(O)c3ccccc3S(=O)(=O)N2C)s1	0%
Cc1cc(=O)n(-c2ccc3ccccc3n2)[nH]1	6%
CCN(CC)C(=O)C1CCCc2c1[nH]c1ccc(Cl)cc21 (configuration not stated)	0%
O=C(Nc1cccc(OCC(=O)N2CCOCC2)c1)C1CCCCC1	0%
CCCC1Cc2c(sc3ncnc(N)c23)CO1 (configuration not stated)	0%
